In PubChem BioAssay (NCATS):
Values joined by “and” are separate entries in the source; they are usually repeats but may differ in a detail not shown here. Equal values may be shown once. Inconclusive results are not listed. A call without a number means that no potency is given here. More than one record can exist for a structure, and the calls need not agree. Active and inactive are the calls of the source. Unless noted, the call rests on the fitted dose curve; in most records, active means well fitted curve in the direction sought with a large enough effect; inconclusive means small, poorly fitted or top-dose-only effect, or another doubt; inactive means no such curve, though single readings can be large; an effect the other way counts as inactive or inconclusive.

Tests used:
[1] = Counterscreen qHTS for small molecule stabilizers of the endoplasmic reticulum resident proteome: GLuc-NoTag assay (AID 1508627); further: series mostly up to about 76 µM
How it was run: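 Secreted GLuc lacking the SERCaMP modification is measured in SH-SY5Y cells exposed to compound for 19 h and then to thapsigargin (100 nM, 4 h) to deplete ER calcium; hits retested at 11 concentrations, up to 76.6 uM.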

[2] = Confirmatory qHTS for small molecule stabilizers of the endoplasmic reticulum resident proteome: Secreted ER Calcium Modulated Protein (SERCaMP) assay (AID 1508628); further: series mostly up to about 76 µM; nearly all actives have a fitted effect of over 40% in size
How it was run: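 GLuc-SERCaMP-expressing SH-SY5Y cells, pretreated 16 h with compound, are challenged with thapsigargin to empty ER calcium stores; after 4 h, coelenterazine is added directly to the medium and luminescence is imaged.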

[3] = A High-Content qHTS Against Drug Library for the Identification of Small Molecules that Inhibit DYT1 Early Onset Primary Dystonia-Associated Cell Pathology (AID 1645839; calls by dose curve; further: series mostly up to about 46 µM)
How it was run: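 Induced EGFP-delE TorsinA cells are imaged after 48 h of compound treatment. Punctate fusion-protein distribution gives the %pathology value, while nuclei counts flag toxicity. Wild-type EGFP-hTOR1A cells define the normal pattern.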

[4] = molecular target: Cytochrome P450 2D6 (Homo sapiens) (UniProt P10635); assay: Cytochrome P450 family 2 subfamily D member 6 (CYP2D6) small molecule antagonists: luciferase biochemical (cell-free) qHTS assay (AID 1645840; active means well fitted curve in the direction sought with a large enough effect in the repeat runs; an effect the other way counts as inactive or inconclusive; further: nearly all actives have a fitted effect of over 55% in size; further: potency means the concentration at half of the fitted maximal effect)
How it was run: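 P450-Glo CYP2D6 system: proluciferin substrate converted by enzyme to luciferin, read by luminescence proportional to activity. Enzyme-substrate mix with compound 10 min at room temperature, then NADPH regeneration 1 h before detection reagent.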

[5] = molecular target: N-terminal Xaa-Pro-Lys N-methyltransferase 1 (Homo sapiens) (UniProt Q9BV86); assay: Confirmatory qHTS for Inhibitors of N-terminal methyltransferase 1 (NTMT1): MTaseGlo Assay (AID 1645874);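 further: luminescence from SAH made as NTMT1 methylates SPKRIA peptide using SAM; series mostly up to about 100 µM; nearly all actives have a fitted effect of over 65% in size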
How it was run: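 MTase-Glo luminescence measured SAH formed by 125 nM NTMT1 from 100 uM SAM and 1 uM SPKRIA peptide over 30 min at room temperature, following 15 min compound preincubation. Percent inhibition against no-enzyme and DMSO controls gave 4-parameter Hill fits.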

[6] = Primary qHTS for small molecule stabilizers of the endoplasmic reticulum resident proteome: Secreted ER Calcium Modulated Protein (SERCaMP) assay (AID 1508630); further: potency means the concentration at half of the fitted maximal effect
How it was run: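 The SH-SY5Y reporter protocol was run at 3 concentrations up to 38.3 uM (primary) or 11 concentrations (follow-up): 16 h compound, 100 nM thapsigargin for 4 h, then extracellular luciferase luminescence.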

[7] = Cell Viability qHTS for small molecule stabilizers of the endoplasmic reticulum resident proteome (AID 1508629); settings: cell viability counter-screen, 100 nM thapsigargin for final 4 h;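 further: human SH-SY5Y neuroblastoma cells carrying the GLuc-SERCaMP reporter; compound exposure about 46 h in total before the viability read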
[8] = molecular target: Cytochrome P450 2C9 (Homo sapiens) (UniProt P11712); assay: Cytochrome P450 family 2 subfamily C member 9 (CYP2C9) small molecule antagonists: luciferase biochemical (cell-free) qHTS assay (AID 1645842; active means well fitted curve in the direction sought with a large enough effect in the repeat runs; an effect the other way counts as inactive or inconclusive; further: nearly all actives have a fitted effect of over 55% in size; further: potency means the concentration at half of the fitted maximal effect)
How it was run: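 P450-Glo CYP2C9 system: proluciferin substrate with enzyme in mix containing 0.4% BSA, 10 min at room temperature, then NADPH regeneration solution added and incubated 1 h at 37C. Detection reagent stopped reaction; luminescence read after 20 min as RLU.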

Chain of Cytochrome P450 2D6 (Homo sapiens) (P10635 whole entry, looked up): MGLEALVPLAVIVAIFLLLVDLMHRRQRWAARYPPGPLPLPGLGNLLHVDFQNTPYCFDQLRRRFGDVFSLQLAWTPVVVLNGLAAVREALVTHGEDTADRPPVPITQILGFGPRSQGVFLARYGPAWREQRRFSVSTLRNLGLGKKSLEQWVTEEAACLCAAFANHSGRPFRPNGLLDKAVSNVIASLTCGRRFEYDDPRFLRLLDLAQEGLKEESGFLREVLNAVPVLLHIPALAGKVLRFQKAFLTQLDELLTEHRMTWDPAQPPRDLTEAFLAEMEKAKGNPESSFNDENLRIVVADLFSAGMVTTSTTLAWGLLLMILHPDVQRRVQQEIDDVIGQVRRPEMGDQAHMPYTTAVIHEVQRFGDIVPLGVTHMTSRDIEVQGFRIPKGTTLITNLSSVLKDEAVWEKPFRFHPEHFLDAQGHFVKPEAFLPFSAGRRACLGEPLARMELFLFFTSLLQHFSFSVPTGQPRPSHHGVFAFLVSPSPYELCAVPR
Chain of Cytochrome P450 2C9 (Homo sapiens) (P11712 whole entry, looked up): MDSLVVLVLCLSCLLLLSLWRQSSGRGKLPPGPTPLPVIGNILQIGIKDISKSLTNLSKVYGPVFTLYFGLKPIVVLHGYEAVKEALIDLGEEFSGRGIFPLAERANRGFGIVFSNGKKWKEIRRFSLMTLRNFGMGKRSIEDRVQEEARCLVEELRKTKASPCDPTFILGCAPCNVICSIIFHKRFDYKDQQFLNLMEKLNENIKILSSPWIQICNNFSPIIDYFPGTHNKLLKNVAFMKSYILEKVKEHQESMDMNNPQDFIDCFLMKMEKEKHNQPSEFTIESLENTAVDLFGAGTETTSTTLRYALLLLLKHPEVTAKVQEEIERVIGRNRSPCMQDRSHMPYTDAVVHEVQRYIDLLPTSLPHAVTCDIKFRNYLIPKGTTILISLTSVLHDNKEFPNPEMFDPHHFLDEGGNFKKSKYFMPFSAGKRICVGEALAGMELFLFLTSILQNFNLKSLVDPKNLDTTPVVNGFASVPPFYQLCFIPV
Chain of N-terminal Xaa-Pro-Lys N-methyltransferase 1 (Homo sapiens) (Q9BV86 whole entry, looked up): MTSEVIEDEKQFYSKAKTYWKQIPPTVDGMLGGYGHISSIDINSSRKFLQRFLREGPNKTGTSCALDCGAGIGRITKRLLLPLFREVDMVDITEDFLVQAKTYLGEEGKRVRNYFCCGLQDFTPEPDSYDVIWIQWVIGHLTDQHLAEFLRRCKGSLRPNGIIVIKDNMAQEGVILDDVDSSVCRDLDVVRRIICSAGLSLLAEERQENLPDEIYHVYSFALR

Q: For `O=C(O)c1cccc(-c2noc(-c3ccccc3F)n2)c1`, which Potency [1] is on record?
A: inactive

Q: What about the Potency [2] of the same compound?
A: inactive

Q: What about the Potency [3] of the same compound?
A: inactive

Q: What about the Potency [4] of the same compound?
A: 1.55 µM (active)

Q: And the Potency [5]?
A: inactive

Q: Which Potency [6] does the source give for `Cc1c(C(=O)NN2CCCCC2)nn(-c2ccc(Cl)cc2Cl)c1-c1ccc(Cl)cc1` here?
A: inactive

Q: With `CN(C)CCc1c[nH]c2ccc(Cn3cncn3)cc12` as the compound, how does the Potency [6] read?
A: inactive

Q: Which results are given for `O=C(O)c1cc(=O)c2c(OCC(O)COc3cccc4oc(C(=O)O)cc(=O)c34)cccc2o1`?
A: Potency [1]: inactive; Potency [2]: inactive; max response [7]: 17.9% (inactive); Potency [6]: inactive; Potency [3]: inactive; Potency [4]: inactive; Potency [8]: inactive

Q: With `CN(C)c1ccc2nc3ccc(=[N+](C)C)cc-3sc2c1` as the compound, how does the Potency [6] read?
A: inactive

Q: For `CCc1nc(N)nc(N)c1-c1ccc(Cl)cc1`, which Potency [6] is on record?
A: inactive

Q: What about the Potency [3] of the same compound?
A: inactive

Q: And the Potency [4]?
A: 12.3 µM (active)

Q: And the Potency [8]?
A: inactive

Q: For `N=C(N=C(N)N)N1CCOCC1`, which Potency [6] is on record?
A: inactive

Q: And the Potency [3]?
A: inactive

Q: What about the Potency [4] of the same compound?
A: inactive

Q: Which Potency [6] does the source give for `CCCc1cc(=O)[nH]c(=S)[nH]1` here?
A: inactive

Q: And the Potency [3]?
A: inactive

Q: What about the Potency [4] of the same compound?
A: inactive

Q: For `Cc1ncc([N+](=O)[O-])n1CC(C)O` (centres undefined), which Potency [6] is on record?
A: inactive

Q: What about the Potency [3] of the same compound?
A: inactive

Q: And the Potency [4]?
A: inactive

Q: And the Potency [8]?
A: inactive

Q: With `COCCCN1CCC(NC(=O)c2cc(Cl)c(N)c3c2OCC3)CC1` as the compound, how does the Potency [6] read?
A: inactive

Q: What about the Potency [3] of the same compound?
A: inactive

Q: What about the Potency [4] of the same compound?
A: 3.47 µM (active)

Q: What about the Potency [8] of the same compound?
A: 2.45 µM (active)

Q: Which results are given for `C=CCc1cc(OC)c(O)c(C(=O)NCCO)c1`?
A: Potency [6]: inactive; Potency [3]: inactive; Potency [4]: inactive

Q: Which Potency [6] does the source give for `Oc1ccc(OCc2ccccc2)cc1` here?
A: inactive

Q: And the Potency [3]?
A: inactive

Q: And the Potency [4]?
A: 15.5 µM (active)

Q: For `N[C@@H](Cc1cc(I)c(Oc2cc(I)c(O)c(I)c2)c(I)c1)C(=O)O`, which Potency [6] is on record?
A: inactive and 749 nM (active)

Q: What about the Potency [3] of the same compound?
A: inactive

Q: What about the Potency [4] of the same compound?
A: inactive

Q: For `CCN(CCO)CCCC(C)Nc1ccnc2cc(Cl)ccc12` (centres undefined), which Potency [6] is on record?
A: inactive

Q: What about the % pathology change, negative = correction [3] of the same compound?
A: -8.74% [at 4.63 µM] (inactive)
